Experimental data as given in PubChem BioAssay AID1159580 (chemical genetic matrix, 2015).
Several values for one entry are separate records, joined by “and”; a condition that tells them apart may be missing. Identical values can stand only once. Among all 5,500 compounds or so, about 2,000 (36%) were called active. About 18% were inconclusive and are not listed. Cut-off read from the data, not from the text of the source: active = normalized growth mostly below about 0.91 (no sharp cut-off); inconclusive = no clear call, values can overlap the other calls; inactive = mostly above about 0.92. The list shows a part of the results.

Experiment: chemical genetic growth profiling, strain panel (AID 1159580);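 note: tested at 20 µM; growth read once vehicle control cultures reached saturation at 30 °C; 1 = growth at the plate median or of vehicle wells; lower values mean less growth of the strain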
Settings: S. cerevisiae deletion strains, growth OD

Measured: normalized growth

COS(C)(=O)=O
inactive: locus YAL013W, strain DEP1, hits give low values 1 | locus YAL021C, strain ccr4, hits give low values 0.997 | locus YAL026C, strain drs2, hits give low values 1 | locus YAL030W, strain snc1, hits give low values 0.996 | locus YBL061C, strain skt5, hits give low values 0.992 | locus YBR009C, strain hhf1, hits give low values 1 | locus YBR021W, strain FUR4, hits give low values 1 | locus YBR023C, strain chs3, hits give low values 0.994 | locus YBR171W, strain sec66, hits give low values 0.978 | locus YBR229C, strain ROT2, hits give low values 1.01 | locus YBR231C, strain swc5, hits give low values 0.969 | locus YBR279W, strain paf1, hits give low values 1 | locus YCL011C, strain gbp2, hits give low values 1.02 | locus YCL016C, strain dcc1, hits give low values 1 | locus YCL029C, strain bik1, hits give low values 1.02 | locus YCL069W, strain vba3, hits give low values 1 | locus YCR088W, strain abp1, hits give low values 0.993 | locus YDL005C, strain med2, hits give low values 0.979 | locus YDL035C, strain GPR1, hits give low values 1.02 | locus YDL040C, strain nat1, hits give low values 0.993 | locus YDL074C, strain BRE1, hits give low values 0.986 | locus YDL101C, strain DUN1, hits give low values 1 | locus YDL134C, strain PPH21, hits give low values 1 | locus YDL185W, strain tfp1, hits give low values 1.01 | locus YDL192W, strain arf1, hits give low values 1.01 | locus YDR001C, strain nth1, hits give low values 0.997 | locus YDR069C, strain doa4, hits give low values 1.01 | locus YDR101C, strain arx1, hits give low values 1.01 | locus YDR137W, strain rgp1, hits give low values 1.02 | locus YDR150W, strain NUM1, hits give low values 1 | locus YDR159W, strain sac3, hits give low values 0.944 | locus YDR162C, strain NBP2, hits give low values 0.993 | locus YDR195W, strain ref2 0.948 | locus YDR297W, strain sur2, hits give low values 0.982 | locus YDR318W, strain mcm21, hits give low values 1.03 | locus YDR334W, strain swr1, hits give low values 0.988 | locus YDR335W, strain msn5, hits give low values 1 | locus YDR388W, hits give low values 1.01 | locus YDR392W, strain spt3, hits give low values 0.947 | locus YDR502C, strain sam2, hits give low values 0.994 | locus YEL003W, strain gim4, hits give low values 0.989 | locus YEL037C, strain rad23, hits give low values 1 | locus YEL061C, strain CIN8 (second series), hits give low values 0.998 | locus YEL061C, strain CIN8, hits give low values 1.01 | locus YER015W, strain faa2, hits give low values 1.02 | locus YER016W, strain bim1, hits give low values 0.98 | locus YER110C, hits give low values 1.02 | locus YER111C, strain swi4, hits give low values 0.998 | locus YER155C, strain BEM2 (second series), hits give low values 0.976 | locus YER155C, strain BEM2, hits give low values 1.01 | locus YER167W, strain BCK2, hits give low values 1.02 | locus YFR010W, strain ubp6, hits give low values 0.995 | locus YGL078C, strain dbp3, hits give low values 0.999 | locus YGL086W, strain mad1, hits give low values 1.02 | locus YGL167C, strain pmr1, hits give low values 0.997 | locus YGL173C, strain kem1, hits give low values 1 | locus YGL227W, strain vid30, hits give low values 0.978 | locus YGL240W, strain doc1, hits give low values 0.957 | locus YGL248W, strain PDE1, hits give low values 1 | locus YGL253W, strain hxk2, hits give low values 1 | locus YGR078C, strain PAC10, hits give low values 0.986 | locus YGR135W, strain pre9, hits give low values 0.966 | locus YGR229C, strain SMI1, hits give low values 0.993 | locus YGR252W, strain gcn5, hits give low values 1.02 | locus YHR013C, strain ard1, hits give low values 1 | locus YHR027C, strain rpn1, hits give low values 0.983 | locus YHR030C, strain SLT2, hits give low values 1.01 and 1 | locus YHR079C, strain IRE1 (second series), hits give low values 1.02 | locus YHR079C, strain IRE1, hits give low values 0.999 | locus YHR094C, strain hxt1, hits give low values 1.02 | locus YHR129C, strain ARP1, hits give low values 1.01 | locus YHR142W, strain chs7, hits give low values 1.01 | locus YHR200W, strain rpn10, hits give low values 1.02 | locus YIL066C, strain RNR3, hits give low values 1.04 | locus YIL073C, strain SPO22, hits give low values 1.09 | locus YIL125W, strain kgd1, hits give low values 1.02 | locus YIR030C, strain dcg1, hits give low values 1.02 | locus YJL092W, strain hpr5, hits give low values 1 | locus YJL095W, strain BCK1 (second series), hits give low values 0.995 | locus YJL095W, strain BCK1, hits give low values 1 | locus YJL115W, strain asf1, hits give low values 0.982 | locus YJL129C, strain trk1, hits give low values 0.971 | locus YJL134W, strain LCB3, hits give low values 1.01 | locus YJL154C, strain vps35, hits give low values 0.988 | locus YJL164C, strain tpk1, hits give low values 0.996 | locus YJL166W, strain qcr8, hits give low values 1 | locus YJL168C, strain set2, hits give low values 1.02 | locus YJL187C, strain SWE1 (second series), hits give low values 1 | locus YJL187C, strain SWE1, hits give low values 0.992 | locus YJR043C, strain POL32, hits give low values 1.03 | locus YJR066W, strain TOR1, hits give low values 0.974
